Source: PubChem BioAssay
HepG2 tox = counter-screen for TGF-b inhibitors: cytotoxicity in HepG2 cells. Potency, µM (series often up to 46.1 µM), without a hit: at the highest dose activity change, negative = cytotoxicity, most hits filed as cytotoxic. HepG2 CAGA-GFP viability, ATP luminescence, 18 h. 0.76% of 410,000 active
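CellTiter-Glo luminescence gave cytotoxicity after 18 hours at 37 degrees C. The cells were HepG2 CAGA-GFP in 1% FBS DMEM, stimulated with 500 pg/mL TGF-beta after compound addition. %Activity was normalised to no-cell wells (complete cell-killing) and DMSO (no toxicity), and curves were fitted and classified.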
Nrf2 block = inhibitors of Nrf2 signaling | Potency, µM (top dose mostly 46 µM), for the others: at the highest dose activity change, negative = inhibition, hits mostly inhibitors | A549 ARE-Fluc reporter, luciferase luminescence, 18-24 h | AID 504444 | 2.1% of 360,000 active; note: % is set by controls: 0 for no effect and ±100 for the full control effect; nearly all actives have a fitted effect of over 60% in size
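Nrf2 activity is the BugLite luminescence, read 15 min after reagent at room temperature, following CellTiter-Fluor cytotoxicity readout (30 min, 37C). Compound titrations were applied for 18-24 h to 5000 A549 ARE_Fluc cells/well in 5% FBS OPTI-MEM.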
ATXN2 expr inh = ATXN2 expression inhibition. HEK-293 ATXN2-luciferase reporter, luminescence, 24 h. Potency, µM (highest dose often 57 µM), for inactives: at the top dose activity change, negative = inhibition, most hits filed as inhibitors. 0.72% of 360,000 active; note: % is set by controls: 0 for no effect and ±100 for the full control effect; nearly all actives have a fitted effect of over 55% in size
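qHTS (up to 57 uM final) was run with 24 h compound exposure of reporter cells at 37 °C. Each well was multiplexed: SteadyGlo luminescence measured ATXN2-luciferase expression after a fluorogenic Gly-Phe-AFC viability readout (25 uM final).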
TGFb inhibitor = TGF-b pathway inhibition. AID 588855. HepG2 CAGA-GFP TGF-b/SMAD3 reporter, GFP fluorescence, 18 h; TGF-beta stimulated, 500 pg/mL final. 1.2% of 410,000 active. Potency, µM (highest dose often 46.1 µM), for inactives: at the highest dose activity, negative = inhibition, most hits filed as inhibitors; note: % is set by controls: 0 for no effect and ±100 for the full control effect; nearly all actives have a fitted effect of over 65% in size
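Inhibition of TGF-beta-driven CAGA-GFP reporter expression in HEPG2 cells is measured by cellular GFP fluorescence after 18 h stimulation with 500 pg/mL recombinant TGF-beta in 1% FBS medium at 37 degrees C.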
A549 viability = counter-screen for Nrf2 inhibitors: cytotoxicity in A549 cells; A549 ARE-Fluc cells, CellTiter-Fluor viability, 18-24 h; Potency, µM (highest dose often 46 µM), without a hit: top-dose activity change, negative = cytotoxicity, most hits filed as inhibitors; 0.16% of 390,000 active; AID 504648; note: % is set by controls: 0 for no effect and ±100 for the full control effect
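A549 ARE-Fluc cells in 5% FBS OPTI-MEM, 5000 cells/well, rested 2 h then exposed to compounds in concentration-response for 18-24 h at 37 °C. Viability by CellTiter-Fluor fluorescence (Ex 405/Em 525) after 30 min; luciferase luminescence (BugLite, 15 min, RT) read afterwards.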
S2 tox = viability counter-screen for ATXN expression inhibitors. S2 cells (HEK-293 line with an ATXN2-luciferase reporter) viability, CellTiter-Fluor protease fluorescence, 24 h. Potency, µM (doses to about 56.7 µM), usual class: cytotoxic. 0.49% of 400,000 active. AID 651635; note: nearly all actives have a fitted effect of over 40% in size
* hit, by the source's call; i = inactive; ? = inconclusive; . = not tested or not shown; [ ] = dose if it differs, or a comment. Compounds with a hit are over-represented: about 3.8% of the library has one in this group of screens. Calls come from the whole dose curve; as a rule, active = well fitted curve in the direction sought with a large enough effect; inconclusive = small, poorly fitted or top-dose-only effect, or another doubt; inactive = no such curve, though single readings can be large; an effect the other way counts as inactive or inconclusive. Potency is the fitted concentration of half-maximal effect.

SMILES	HepG2 tox	Nrf2 block	ATXN2 expr inh	TGFb inhibitor	A549 viability	S2 tox
Cc1c(C(=O)N2CCc3ccccc3C2)oc2ccc(S(=O)(=O)N3CCCCCC3)cc12	0%	15µM*	-25%	-30%	-4%	i
COc1ccc(S(=O)(=O)NCc2ccncc2)cc1NC(=O)c1ccc(Cl)cc1	-11%	4.6µM*	?	-17%	-3%	i
Cc1nc2ccc(NS(=O)(=O)c3cccc([N+](=O)[O-])c3)cc2s1	1%	18µM*	-22%	0%	-12%	i
CCOc1ccc(NC(=O)CN2CCN(c3ccc(F)cc3)CC2)cc1S(=O)(=O)N1CCCC1	-55%	.	.	-11%	.	i
COC1=C(Nc2ccc(O)cc2)C(=O)c2ccccc2C1=O	-84%	23µM*	-17%	?	?	?
CCOC(=O)C1(Cc2cccc(Cl)c2)CCCN(C(=O)C(C)(C)C)C1 (stereo unspecified)	-1%	?	36%	-15%	-6%	i
Cc1cc(C)cc(NS(=O)(=O)c2ccc3[nH]cc(C(=O)NCc4ccccc4Cl)c(=O)c3c2)c1	-36%	.	-37%	13µM*	-26%	?
O=c1[nH]c(SCc2ccccc2)ncc1S(=O)(=O)c1ccccc1	.	4%	.	.	-2%	.
CC(=O)O[C@H]1[C@@H](O)[C@H](O)[C@H](Oc2c(O)c(C)c3c4c2[C@@H](C)CC[C@@H]4[C@@H](C)C[C@H]3C=C(C)C)O[C@H]1C	-114%	1%	?	11µM*	-15%	?
CCCCN(CCCC)S(=O)(=O)c1ccc(NS(=O)(=O)c2ccc(NC(C)=O)cc2)cc1	-21%	16µM*	-15%	?	-10%[1.84 µM]	i
Cc1cc(C)n(-c2nc(NCCCN(C)C)c3c4c(sc3n2)CCCC4)n1	-191%	-10%	22µM*	?	-20%	.
CCCCC[C@@H]1[C@@H]2C(=C(OCC)C[C@@H]3C(=O)N(c4ccccc4)C(=O)[C@H]23)[C@H](c2ccccc2)N1S(=O)(=O)c1ccc(C)cc1	-2%	.	-8%	-18%	.	i
CC1(C)CC(=O)CC2(C1)NCC(c1ccccc1)c1c2[nH]c2ccccc12 (stereo unspecified)	-15%	-25%	2%[11.3 µM]	-17%	4%	i
Oc1ccc(/C=N/Nc2nc(N3CCCCCC3)nc(N3CCCCCC3)n2)c(O)c1	i	15µM*	?	?	-18%	?
CCC(=O)Nc1ccc(Cl)c(NC(=O)C(C)C)c1	-46%	10%	-2%	-2%	15%	i
O=C(O)c1ccc(N=C2c3ccccc3-c3ccccc32)cc1	6%	?	25%	8%	-1%	i
CCCCn1c(C2CC(=O)N(c3ccc(OCC)cc3)C2)nc2ccccc21 (stereo unspecified)	-41%	-3%	2%	?	-2%	?
CCOC(=O)CNS(=O)(=O)c1cc(-c2nnc(Nc3cccc(O)c3)c3ccccc23)ccc1C	11µM*	10%	.	0%	-5%	.
COc1ccc(/C=N/NC(=O)c2ccccc2[N+](=O)[O-])cc1CN1CCc2cc(OC)c(OC)cc2C1C (stereo unspecified)	-1%	-4%	-12%	11%	-7%	i
O=C(Nc1ccc(Cl)cn1)c1ccc([N+](=O)[O-])o1	18µM*	?	?	11µM*	-13%	i
O=C(NC(C(=O)N/N=C/c1ccccn1)c1n[nH]c(=O)c2ccccc12)c1ccccc1 (stereo unspecified)	4%	?	20%	-8%	-6%	i
COc1ccc(-c2nc(CN3CCCCC3c3nccn3C)c(C)o2)c(C)c1C (stereo unspecified)	-62%	1%	?	20µM*	-3%	?
C/C(=N\NC(=O)C1CCCC1)c1ccc(Cl)cc1	7%	?	-8%	0%	4%	i
Cc1ccsc1C(C(=O)NC(C)(C)C)N(C(=O)c1csnn1)c1ccccc1 (stereo unspecified)	-6%	4%	.	-8%	11%	i
CCc1cccc(-n2c(C)nc3c(cnn3-c3ccc(Cl)cc3)c2=O)c1	-27%	16µM*	-33%	?	0%	i
SMILES	HepG2 tox	Nrf2 block	ATXN2 expr inh	TGFb inhibitor	A549 viability	S2 tox
COc1ccccc1N1CCN(Cc2ccc(-c3ccccc3[N+](=O)[O-])o2)CC1	-23%	23µM*	.	-19%	-1%	?
Cc1ccc(SCc2c(-c3ccccc3)nn(C)c2Cl)cc1	-29%	-27%	-19%	6%	14%	i
O=C(Nc1ncc(Cc2ccccc2Cl)s1)c1ccc(-c2cccc([N+](=O)[O-])c2)o1	-2%	16µM*	.	-9%	11%	i
COc1cc(CNc2ccc3[nH]c(=O)[nH]c3c2)ccc1OCc1ccc(F)cc1	-6%	-10%	3%	-19%	-4%	i
CCOC(=O)c1ccc(NC2=CC(=O)C(=O)c3ccccc32)cc1	-22%	-12%	-23%	?	-14%	?
COc1ccc(Cc2nc3ccccc3n2Cc2ccccc2F)cc1	-36%	18µM*	-26%	?	-5%	?
Cc1cccc(COCC(CC(C)C)N2CCN(C(=O)c3ccc(C(F)(F)F)cc3)CCC2=O)c1 (stereo unspecified)	-12%	-21%	-29%	?	-8%	?
COc1ccc(-c2cn3cc(C)ccc3n2)cc1F	16µM*	?	?	?	3%	i
CCCCc1ccc(NC(=O)COc2cccc3c(=O)n(C)ccc23)cc1	-51%	.	?	8.9µM*	-13%	?
CC(C)COC(=O)N1C[C@H](O)C[C@H]1C(=O)Nc1ccc(Cl)cc1	12%	?	8%	4%	-5%	i
COc1ccc(NC(=O)COc2cccc3c2OC(C)(C)C3)cc1OC	-11%	18µM*	-17%	-13%	-10%	i
Cc1onc(-c2c(Cl)cccc2Cl)c1C(=O)Nc1ccc(N2CCOCC2)cc1	-4%	0%	13%	-1%	0%	i
COc1ccc(-c2cnc(C)o2)cc1S(=O)(=O)Nc1cccc(C(F)(F)F)c1	-27%	.	-24%	-22%	-6%	?
O=[N+]([O-])c1cc(Cl)ccc1NCCNc1ncc(C(F)(F)F)cc1Cl	-13%	-11%	-22%	0%	-5%	i
COc1ccc(C(=O)N2CCCC(C(=O)O)C2)c2ccccc12 (stereo unspecified)	15%	13%	2%	13%	2%	i
